The text below walks through data of PubChem BioAssay (Tox21).

A number with no mark means an inactive call. Calls of active or inactive are those of the source. The call rests on the fitted dose curve; in most records, active means well fitted curve in the direction sought with a large enough effect in the repeat runs; inconclusive means weak or mixed curves; inactive means flat fitted curve, though single readings scatter.
On the % scale 0 is the no-effect control and ±100 the full control effect; potency means the concentration at half of the fitted maximal effect; tags describe the fitted curve by direction and shape or compound fluorescence and quenching.

The test can be described thus: qHTS assay to test for compound auto fluorescence at 535 nm (green) in HepG2 cell free culture (AID 720686). The settings on record: Cell-free medium, green autofluorescence 485/535 nm; series mostly up to 46 µM; fluorescence, % of fluorescein control: at the top concentration. An excerpt:
U.S. Tox21 Program National Center for Advancing Translational Sciences [NCATS] NIH Chemical Genomics Center [NCGC] U.S. Environmental Protection Agency [EPA] National Institutes of Environmental Health Sciences [NIEHS] National Toxicology Program [NTP] U.S. Food and Drug Administration [FDA] Tox21 Assay Overview: Compound auto fluorescence often interferes with screening of the compound library against various biological targets and signaling pathways. Some of these compounds may have fluorophoric properties. Such properties may interfere with the assay outputs resulting in false positives and/or negatives. To decrease such complications and ensure the compound activities are relevant in terms of biological response, the Tox21 10K compound library was screened for auto fluorescence. From the fluorophores used as reporter signals in our screening assays, the auto fluorescence equivalencies of compounds against three fluorophores have been evaluated: Triamterene, Fluorescein and Rose Bengal sodium for blue, green and red fluorescence, respectively. The fluorescence intensities were measured using Excitation/Emission wavelengths at 405/460nm, 485/535nm and 540/590nm for blue, green and red labels, respectively. This assay includes the green fluorescence data.
Tox21 Assay Protocol Summary: 5 uL of culture medium (MEM containing 10% FBS) per well was dispensed into black wall/clear bottom 1536-well plates using a Multidrop Combi Dispenser (ThermoFisher Scientific, Waltham, MA). After 23 nL compound or DMSO vehicle was transferred into assay plate by a pintool work station (Kalypsys, San Diego, CA), fluorescence intensities in the assay plates were measured by an Envision (PerkinElmer, Shelton, CT) plate reader using three labels for measuring blue, green and red fluorescence at […] 460, 535 and 590nm respectively.
(Quantitative high-throughput screening tests each substance at several concentrations.)
Regarding `CC/C=C\C/C=C\C/C=C\C/C=C\C/C=C\C/C=C\CCC(=O)O`, the “fluorescence, % of fluorescein control” value is 0.329%.
On to `COc1cc2c(cc1OC)[C@@H](Cc1cc(OC)c(OC)c(OC)c1)[N+](C)(CCCOC(=O)CC/C=C/CCC(=O)OCCC[N+]1(C)CCc3cc(OC)c(OC)cc3[C@H]1Cc1cc(OC)c(OC)c(OC)c1)CC2` (stereo not given in full), for which the Potency entry is “inactive”.
On to `COc1ccc(/C=C/C(=O)O)cc1`, for which the “fluorescence, % of fluorescein control” value was -0.0716%.
Same read-out and setting: the value for `O=C1c2ccccc2CN2C(=O)c3ccccc3CN12` was 0.0421%.
Still for that read-out and setting: then `CCN(CC)CC#CCOC(=O)C(O)(c1ccccc1)C1CCCCC1` (stereo not given), with 0.0295%.
Turning to `S=C1NC=NC2N=CNC12` (stereo not given), the “fluorescence, % of fluorescein control” value was 0.0038% [at 91.3 µM].
Still for that read-out and setting: then `C[C@H]1O[C@@H](O[C@H]2CC[C@@]3(C)[C@H](CC[C@@H]4[C@@H]3C[C@@H](O)[C@]3(C)[C@@H](C5=CC(=O)OC5)CC[C@]43O)C2)C[C@H](O)[C@@H]1O[C@H]1C[C@H](O)[C@H](O[C@H]2C[C@H](O)[C@H](O[C@@H]3O[C@H](CO)[C@@H](O)[C@H](O)[C@H]3O)[C@@H](C)O2)[C@@H](C)O1`, with -0.015%.
With `C/C(=C\C(=O)OCCCCCCCCC(=O)O)C[C@@H]1OC[C@H](C[C@@H]2O[C@H]2[C@@H](C)[C@H](C)O)[C@@H](O)[C@H]1O`, the “fluorescence, % of fluorescein control” value is -0.0272%.
On the same count and under the same terms, the value for `CCC(C)(C)c1ccc(CC(C)CN2C[C@@H](C)O[C@@H](C)C2)cc1` (stereo not given in full) was 0.0105%.
As for `O=C(N[C@H](CO)[C@H](O)c1ccc([N+](=O)[O-])cc1)C(Cl)Cl`, the Potency entry is “inactive”.
On to `C[C@@H]1C(=O)NC2=Nc3cccc(Cl)c3CN21`, for which the “fluorescence, % of fluorescein control” value was -0.011%.
Still for that read-out and setting: then `Cc1ccc(Cl)c(N)c1Cl`, with -0.0034% [at 91.3 µM].
In the case of `CCN(CC)CCNC(=O)c1ccc(NS(C)(=O)=O)cc1`, the “fluorescence, % of fluorescein control” value was 0.0865%.
In the case of `NC(=O)CC[C@@H]1NC(=O)[C@H](Cc2ccccc2)NC(=O)[C@H](Cc2ccc(O)cc2)NC(=O)[C@@H](N)CSSC[C@@H](C(=O)N2CCC[C@H]2C(=O)N[C@@H](CCCN=C(N)N)C(=O)NCC(N)=O)NC(=O)[C@H](CC(N)=O)NC1=O`, the Potency entry was “inactive”.
For `Nc1nc(/C(=C/CC(=O)O)C(=O)N[C@@H]2C(=O)N3C(C(=O)O)=CCS[C@H]23)cs1`, the “fluorescence, % of fluorescein control” value is 0.204%.
The same measure, in the same setting: then `O=[N+]([O-])c1ccc(O)c2ncccc12`, with 0.0004%; and `OCC1(CO)COC(C(Cl)(Cl)Cl)OC1`, with 0.0048%; and `CC1(C)S[C@@H]2[C@H](NC(=O)[C@@H](NC(=O)N3CCNC3=O)c3ccccc3)C(=O)N2[C@H]1C(=O)O`, with -0.0426% [at 18.6 µM].
As to `O=P(O)(O)CP(=O)(O)O`, the “fluorescence, % of fluorescein control” value is 0.02%.
Take `C[C@H](O)CN(C)C`: the “fluorescence, % of fluorescein control” value is 0.0613%.
Still for that read-out and setting: the value for `C=C1[C@@H]2CC[C@@H](C2)C1(C)C` was 0.0349%.
As for `CCOC(=O)Cc1ccc(-c2ccccc2)cc1`, the “fluorescence, % of fluorescein control” value was -0.0044%.
The same measure, in the same setting: the value for `CC(C)CCC[C@@H](C)[C@H]1CC[C@H]2[C@@H]3CC[C@@H]4C[C@H](O)CC[C@]4(C)[C@H]3CC[C@]12C` was -0.115%; that for `C1CCc2nnnn2CC1` was 0.0887%; that for `Oc1ccc(Cl)c2c1CCC2` was -0.0219%.
Turning to `O=C(O)c1cc(O)c2c(c1)[C@H]([C@H]1c3cc(C(=O)O)cc(O)c3C(=O)c3c(O[C@@H]4O[C@H](CO)[C@@H](O)[C@H](O)[C@H]4O)cccc31)c1cccc(O[C@@H]3O[C@H](CO)[C@@H](O)[C@H](O)[C@H]3O)c1C2=O`, the “fluorescence, % of fluorescein control” value is -0.0943%.
`CC(=O)[C@]1(O)Cc2c(O)c3c(c(O)c2[C@@H](O[C@H]2C[C@H](N)[C@H](O)[C@H](C)O2)C1)C(=O)c1ccccc1C3=O`: the Potency is 14.1 µM [fluorescent] (active).
Turning to `CO/N=C(\C(=O)N[C@@H]1C(=O)N2C(C(=O)O)=C(C[N+]3(C)CCCC3)CS[C@H]12)c1csc(N)n1`, the “fluorescence, % of fluorescein control” value is -0.0226%.
For `CC(O)(c1ccc(Cl)cc1)c1ccc(Cl)cc1`, the “fluorescence, % of fluorescein control” value is 0.0375% [at 91.3 µM].
Regarding `OCl`, the “fluorescence, % of fluorescein control” value was 0.033%.
The same measure, in the same setting: then `CC(C)C[C@@H](NC(=O)[C@@H](O)[C@H](N)Cc1ccccc1)C(=O)O`, with 0.0728%; and `CN(C)CCc1c[nH]c2ccc(Cn3cncn3)cc12`, with -0.0612%.
As to `CCCCCCCCCC(=O)NO`, the Potency entry is “inactive”.
As to `c1ccc(-n2cnnn2)cc1`, the “fluorescence, % of fluorescein control” value was 0.0134%.
Same read-out and setting: then `CNCC(=O)N[C@@H](CCCN=C(N)N)C(=O)N[C@H](C(=O)N[C@@H](Cc1ccc(O)cc1)C(=O)N[C@H](C(=O)N[C@@H](Cc1cnc[nH]1)C(=O)N1CCC[C@H]1C(=O)N[C@@H](C)C(=O)O)C(C)C)C(C)C`, with 0.0097%; and `CCN(CC)CCOC[C@H]1O[C@@H](O)[C@H](OCCN(CC)CC)[C@@H](O)[C@@H]1O`, with 0.0477%; and `O=C1OC(O)C(C(Cl)Cl)=C1Cl` (stereo not given), with -0.0607% [at 95.7 µM].
Consider `CC12CCC(C1)C(C)(C)C2=O` (stereo not given), for which the “fluorescence, % of fluorescein control” value was -0.0512%.
The same measure, in the same setting: the value for `Cc1cn([C@H]2C[C@H](O)[C@@H](CO)O2)c(=O)[nH]c1=O` was -0.0162%; that for `NCC[C@H](O)C(=O)N[C@@H]1C[C@H](N)[C@@H](O[C@H]2O[C@H](CN)CC[C@H]2N)[C@H](O)[C@H]1O[C@H]1O[C@H](CO)[C@@H](O)[C@H](N)[C@H]1O` was 0.307%.
